Inconclusive results are not listed. A call without a number means that no potency is given here. Activity calls are given as the source filed them. Unless noted, the call rests on the fitted dose curve.
Assays:
[1] = Nuclear factor erythroid 2-related factor 2/antioxidant responsive element (Nrf2/ARE) small molecule agonists: qHTS cell viability counter screen in human keratinocytes (AID 1919968; active means well fitted curve in the direction sought with a large enough effect in the repeat runs; an effect the other way counts as inactive or inconclusive; further: nearly all actives have a fitted effect of over 55% in size; further: potency means the concentration at half of the fitted maximal effect)
Summary of the method: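 Parallel cytotoxicity read: KeratinoSens HaCaT cells, compound treatment 23 h, viability by CellTiter-Fluor fluorescence 1 h post-reagent.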

[2] = Nuclear factor erythroid 2-related factor 2/antioxidant responsive element (Nrf2/ARE) small molecule agonists: luciferase reporter gene qHTS assay in human keratinocytes (AID 1919969); further: nearly all actives have a fitted effect of over 35% in size; further: potency means the concentration at half of the fitted maximal effect
[3] = target: Gonadotropin-releasing hormone receptor (Homo sapiens) (UniProt P30968); assay: Human gonadotropin-releasing hormone receptor (GnRHR) small molecule agonists, calcium flux assay in GnRHR-HEK293 cells (AID 1920063); further: nearly all actives have a fitted effect of over 35% in size
Summary of the method: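 Calcium flux, agonist mode, human GnRHR stably integrated in HEK293; dye 1 h at 37 C before compound; Ex/Em=480/540 kinetic read, 3 min; 15 concentrations, triplicate.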

[4] = target: KiSS-1 receptor (Homo sapiens) (UniProt Q969F8); assay: Human kisspeptin (KISS1R) small molecule agonists, calcium flux assay in KISS1R-HEK293 cells (AID 1920064; active means well fitted curve in the direction sought with a large enough effect in the repeat runs; an effect the other way counts as inactive or inconclusive)
Summary of the method: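 Triplicate 15-concentration series were applied to dye-loaded human KISS1R HEK293 cells, and agonist-evoked calcium fluorescence was captured for 3 min.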

[5] = G protein-coupled receptor (GPCR) small molecule agonists, calcium flux assay: HEK293 wild type cell line counter screen (AID 1920065)
Summary of the method: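 Non-specific calcium responders were flagged by adding DMSO-dissolved compounds to dye-loaded cells and reading 480/540 nm fluorescence each second for 3 min; ATP served as positive control.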

[6] = p53 small molecule agonists, cell-based qHTS assay with rat liver microsomes (AID 1963578)
Summary of the method: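 p53RE-bla cells, 4,000/well, pre-incubated 5 h, then given compounds plus rat liver microsomes (0.5 mg/mL final) and NADPH (0.5 mg/mL final). Incubation 16 h at 37 C; beta-lactamase reporter read by LiveBLAzer fluorescence after 2 h at room temperature.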

[7] = p53 small molecule agonists, cell-based qHTS assay with human liver microsomes: qHTS cell viability counter screen (AID 1963579); further: nearly all actives have a fitted effect of over 45% in size; further: potency means the concentration at half of the fitted maximal effect
Summary of the method: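 p53RE-bla cells, 4,000/well, dosed 5 hours after plating, with human liver microsomes (0.5 mg/mL final) plus NADPH (0.5 mg/mL final), 16 hours at 37 C. Viability read as CellTiter-Glo luminescence after 30 min at room temperature.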

[8] = p53 small molecule agonists, cell-based qHTS assay with rat liver microsomes: qHTS cell viability counter screen (AID 1963580); further: nearly all actives have a fitted effect of over 45% in size; further: potency means the concentration at half of the fitted maximal effect
Summary of the method: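 After the beta-lactamase ratio was read, CellTiter-Glo was added to the same wells and luminescence measured at 30 min; cells had been treated 16 h at 37 C with compounds, rat liver microsomes and NADPH (0.5 mg/mL final each).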

[9] = p53 small molecule agonists, cell-based qHTS assay: qHTS cell viability counter screen (AID 1963581); further: nearly all actives have a fitted effect of over 45% in size; further: potency means the concentration at half of the fitted maximal effect
Summary of the method: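 Multiplexed with the reporter read, a CellTiter-Glo step (30 min, room temperature) gauges ATP-based viability of HCT-116 p53RE-bla cells after 16 h compound incubation at 37 C.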

[10] = p53 small molecule agonists, cell-based qHTS assay (AID 1963582; active means well fitted activation curve with a large enough effect in the signal ratio in the repeat runs, not every such curve was filed as active; the % refers to the signal ratio)
Summary of the method: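 Beta-lactamase reporter cells (p53RE-bla) treated with compounds for 16 h at 37 C; FRET substrate, 2 h, room temperature; fluorescence intensity.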

[11] = target: 5-hydroxytryptamine receptor 2A (Homo sapiens) (UniProt P28223); assay: 5-hydroxytryptamine receptor 2A (HTR2A) small molecule antagonists, cell-based qHTS assay (AID 1963586); further: nearly all actives have a fitted effect of over 45% in size
Summary of the method: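 CHO cells stably expressing human HTR2A were plated for 18 h at 37 C, then loaded with calcium dye for 1 h. Compounds were preincubated 5 min at room temperature before DOI (4 nM solution) was added. Kinetic fluorescence was read for 3 min.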

[12] = target: 5-hydroxytryptamine receptor 2A (Homo sapiens) (UniProt P28223); assay: 5-hydroxytryptamine receptor 2A (HTR2A) small molecule agonists, cell-based qHTS assay (AID 1963587); further: nearly all actives have a fitted effect of over 30% in size
Summary of the method: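 CHO cells stably expressing human HTR2A, plated 18 h, loaded with calcium dye 1 h at 37 C. Agonist mode: compounds added and intracellular calcium fluorescence recorded kinetically for 2 min at 1 sec intervals.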

[13] = target: Muscarinic acetylcholine receptor M1 (Homo sapiens) (UniProt P11229); assay: Cholinergic receptor muscarinic 1 (CHRM1) small molecule antagonists, cell-based qHTS assay (AID 1963588); further: nearly all actives have a fitted effect of over 40% in size; further: potency means the concentration at half of the fitted maximal effect
Summary of the method: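 Compounds were tested at 15 concentrations in three independent runs. Dye-loaded CHRM1-CHO cells were exposed 5 min at room temperature before stimulation by acetylcholine added at 50nM. Intracellular calcium was read kinetically on FDSS for 3 min.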

[14] = target: Muscarinic acetylcholine receptor M1 (Homo sapiens) (UniProt P11229); assay: Cholinergic receptor muscarinic 1 (CHRM1) small molecule agonists, cell-based qHTS assay (AID 1963589); further: nearly all actives have a fitted effect of over 35% in size
Summary of the method: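 qHTS, 15-point titration, 3 independent runs: compounds pin-transferred onto dye-loaded CHRM1-CHO cells (human M1), calcium fluorescence followed every second to detect agonism.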

[15] = cAMP Responsive Elements (CRE) small molecule agonists, cell-based qHTS assay (AID 1963590)
Summary of the method: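 Quantitative HTS for CRE agonists: HEK 293T CRE-bla cells, overnight plating, 3 h compound incubation at 37 C/5% CO2, then 2 h room-temperature LiveBLAzer B/G FRET substrate loading.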

[16] = target: Beta-2 adrenergic receptor (Homo sapiens) (UniProt P07550); assay: Adrenergic beta2 receptor (ADRB2) small molecule antagonists, cell-based qHTS assay (AID 1963592); further: series mostly up to about 92 µM; nearly all actives have a fitted effect of over 50% in size
Summary of the method: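 Assay format: CHO-ADRB2 cells, 18-20hr seeding at 37C/5% CO2, then compound plus 1nM isoproterenol agonist mix for 0.5hr RT. Homogeneous time-resolved fluorescence cAMP detection after 1hr, expressed as 665/615 nm ratio.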

[17] = target: D(2) dopamine receptor (Homo sapiens) (UniProt P14416); assay: Dopamine D2 receptor (DRD2) small molecule agonists, cell-based qHTS assay (AID 1963594); further: nearly all actives have a fitted effect of over 35% in size
Summary of the method: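 HEK293 cells stably expressing human DRD2, pre-treated with PDE inhibitor Ro20-1724 (0.1 mM final) and compound 10 min at room temperature, then stimulated with NKH477 (200nM […]) for 30 min. cAMP read by HTRF (665/620 nm).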

[18] = target: D(2) dopamine receptor (Homo sapiens) (UniProt P14416); assay: Dopamine D2 receptor (DRD2) small molecule antagonists, cell-based qHTS assay (AID 1963595; active means well fitted inhibition curve with a large enough effect in the signal ratio in the repeat runs, with a control signal flat; the % refers to the signal ratio)
Summary of the method: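 HEK293 cells stably expressing DRD2 were preincubated with 0.1 mM Ro20-1724, then with compound for 10 min at room temperature. Cells were stimulated with 200 nM NKH477 plus 12 nM quinpirole for 30 min, and cAMP was read by HTRF.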

[19] = p53 small molecule agonists, cell-based qHTS assay with human liver microsomes (AID 1963577); further: potency means the concentration at half of the fitted maximal effect
Summary of the method: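 p53RE-bla cells, 4,000/well, compound added after 5 h, with human liver microsomes 0.5 mg/mL and NADPH 0.5 mg/mL final; 16 h at 37 C, then LiveBLAzer 2 h RT, fluorescence.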

[20] = cAMP Responsive Elements (CRE) small molecule antagonists, cell-based qHTS assay (AID 1963591; active means well fitted inhibition curve with a large enough effect in the signal ratio in the repeat runs, not every such curve was filed as active; the % refers to the signal ratio)
Summary of the method: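 Fluorescence intensity from cleaved LiveBLAzer B/G substrate (2 h, room temperature) quantified CRE-bla activity in HEK 293T cells exposed 3 h to compound with 0.25 uM final NKH477.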

Chain of Muscarinic acetylcholine receptor M1 (Homo sapiens) (P11229 whole entry, looked up): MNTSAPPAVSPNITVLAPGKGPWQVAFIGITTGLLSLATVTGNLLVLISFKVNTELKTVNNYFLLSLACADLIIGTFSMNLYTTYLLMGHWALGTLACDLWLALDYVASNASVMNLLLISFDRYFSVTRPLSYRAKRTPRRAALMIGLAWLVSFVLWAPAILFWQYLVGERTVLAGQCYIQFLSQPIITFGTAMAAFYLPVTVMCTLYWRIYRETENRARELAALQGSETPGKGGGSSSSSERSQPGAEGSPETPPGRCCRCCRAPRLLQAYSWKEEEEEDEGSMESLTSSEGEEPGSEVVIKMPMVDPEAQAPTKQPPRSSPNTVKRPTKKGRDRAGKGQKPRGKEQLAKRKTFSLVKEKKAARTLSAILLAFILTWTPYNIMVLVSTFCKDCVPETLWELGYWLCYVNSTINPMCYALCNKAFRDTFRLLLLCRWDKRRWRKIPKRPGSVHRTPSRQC
Chain of Beta-2 adrenergic receptor (Homo sapiens) (P07550 whole entry, looked up): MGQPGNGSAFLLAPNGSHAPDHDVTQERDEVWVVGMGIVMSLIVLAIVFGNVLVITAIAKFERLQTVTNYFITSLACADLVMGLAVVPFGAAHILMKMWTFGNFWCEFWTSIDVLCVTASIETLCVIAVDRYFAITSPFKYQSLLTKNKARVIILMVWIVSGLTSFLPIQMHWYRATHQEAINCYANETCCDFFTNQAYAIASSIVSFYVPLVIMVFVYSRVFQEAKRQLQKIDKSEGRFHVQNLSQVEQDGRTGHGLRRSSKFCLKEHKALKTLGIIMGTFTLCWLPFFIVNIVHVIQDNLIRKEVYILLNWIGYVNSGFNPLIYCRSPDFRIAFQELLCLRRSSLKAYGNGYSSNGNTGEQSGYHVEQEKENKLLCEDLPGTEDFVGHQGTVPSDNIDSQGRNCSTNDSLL
Chain of 5-hydroxytryptamine receptor 2A (Homo sapiens) (P28223 whole entry, looked up): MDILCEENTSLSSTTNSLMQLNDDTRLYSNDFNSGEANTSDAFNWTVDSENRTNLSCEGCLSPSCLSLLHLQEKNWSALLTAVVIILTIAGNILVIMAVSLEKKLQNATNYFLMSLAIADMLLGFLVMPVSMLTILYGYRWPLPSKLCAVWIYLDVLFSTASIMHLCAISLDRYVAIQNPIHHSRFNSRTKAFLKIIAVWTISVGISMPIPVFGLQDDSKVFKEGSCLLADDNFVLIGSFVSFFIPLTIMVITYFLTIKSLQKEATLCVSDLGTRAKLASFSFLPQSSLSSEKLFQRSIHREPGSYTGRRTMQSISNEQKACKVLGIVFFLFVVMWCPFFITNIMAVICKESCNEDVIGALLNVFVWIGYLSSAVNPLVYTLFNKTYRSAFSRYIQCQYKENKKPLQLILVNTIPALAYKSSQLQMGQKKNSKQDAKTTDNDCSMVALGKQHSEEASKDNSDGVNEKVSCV
Chain of KiSS-1 receptor (Homo sapiens) (Q969F8 whole entry, looked up): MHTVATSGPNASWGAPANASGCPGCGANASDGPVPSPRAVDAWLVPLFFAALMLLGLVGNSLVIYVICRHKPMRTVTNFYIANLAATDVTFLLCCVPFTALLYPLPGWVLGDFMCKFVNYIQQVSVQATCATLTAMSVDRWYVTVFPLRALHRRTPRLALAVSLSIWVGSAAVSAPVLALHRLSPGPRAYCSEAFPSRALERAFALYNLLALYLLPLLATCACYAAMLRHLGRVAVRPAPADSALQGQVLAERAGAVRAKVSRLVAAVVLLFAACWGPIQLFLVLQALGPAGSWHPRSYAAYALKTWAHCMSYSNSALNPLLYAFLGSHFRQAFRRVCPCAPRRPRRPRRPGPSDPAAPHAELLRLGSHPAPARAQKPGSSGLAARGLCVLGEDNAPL
Chain of Gonadotropin-releasing hormone receptor (Homo sapiens) (P30968 whole entry, looked up): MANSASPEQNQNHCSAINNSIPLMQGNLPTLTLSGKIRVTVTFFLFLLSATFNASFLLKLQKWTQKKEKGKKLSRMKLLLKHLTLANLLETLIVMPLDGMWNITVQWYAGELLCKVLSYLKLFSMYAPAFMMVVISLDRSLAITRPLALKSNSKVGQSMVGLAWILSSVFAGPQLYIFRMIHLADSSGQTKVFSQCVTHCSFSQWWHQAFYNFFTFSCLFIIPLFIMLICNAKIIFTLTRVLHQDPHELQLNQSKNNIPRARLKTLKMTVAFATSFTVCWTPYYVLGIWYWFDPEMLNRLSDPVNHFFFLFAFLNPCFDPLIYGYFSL
Chain of D(2) dopamine receptor (Homo sapiens) (P14416 whole entry, looked up): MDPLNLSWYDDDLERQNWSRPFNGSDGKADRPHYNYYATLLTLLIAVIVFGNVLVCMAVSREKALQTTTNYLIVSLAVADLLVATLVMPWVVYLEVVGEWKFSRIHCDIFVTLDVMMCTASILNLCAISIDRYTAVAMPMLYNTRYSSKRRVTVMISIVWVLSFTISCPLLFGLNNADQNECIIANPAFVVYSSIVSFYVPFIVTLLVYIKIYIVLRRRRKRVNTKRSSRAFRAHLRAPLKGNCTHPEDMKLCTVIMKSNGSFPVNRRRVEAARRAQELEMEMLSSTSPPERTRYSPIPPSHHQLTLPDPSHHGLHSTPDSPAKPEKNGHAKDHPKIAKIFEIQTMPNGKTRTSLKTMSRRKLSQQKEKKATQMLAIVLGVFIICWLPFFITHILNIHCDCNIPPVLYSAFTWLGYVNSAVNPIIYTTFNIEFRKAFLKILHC

Row | Compound | Potency [1] | Potency [2] | Potency [3] | Potency [4] | Potency [5] | Potency [6] | Potency [7] | Potency [8] | Potency [9] | Potency [10] | Potency [11] | Potency [12] | Potency [13] | Potency [14] | Potency [15] | Potency [16] | Potency [17] | Potency [18] | Potency [19] | Potency [20]
1 | O=C1OC(c2ccc(O)c(S(=O)(=O)O)c2)(c2ccc(O)c(S(=O)(=O)O)c2)c2c(Br)c(Br)c(Br)c(Br)c21 | inactive | 8.41 µM (active) | inactive | inactive | inactive | inactive | inactive | inactive | inactive | inactive | inactive | inactive | inactive | inactive | inactive | inactive | inactive | inactive | – | –
2 | Cc1cccc2sc3nncn3c12 | inactive | inactive | inactive | inactive | inactive | – | inactive | – | inactive | inactive | inactive | inactive | inactive | inactive | inactive | – | – | inactive | inactive | inactive
3 | CN1[C@@H]2CC[C@H]1CC(OC(=O)c1cc(Cl)cc(Cl)c1)C2 (some centres undefined) | inactive | inactive | inactive | inactive | inactive | – | inactive | inactive | – | inactive | inactive | inactive | – | inactive | inactive | inactive | inactive | inactive | inactive | inactive
4 | CC(Cc1ccccc1)N(C)Cc1ccco1 (centres undefined) | inactive | inactive | inactive | inactive | inactive | – | inactive | inactive | inactive | inactive | – | inactive | inactive | inactive | inactive | inactive | – | inactive | inactive | inactive
5 | C=CCOC(=O)C(C)(C)OC(=O)c1cc(-n2c(=O)cc(C(F)(F)F)n(C)c2=O)ccc1Cl | inactive | inactive | inactive | inactive | inactive | inactive | inactive | inactive | inactive | inactive | inactive | inactive | inactive | inactive | inactive | inactive | inactive | inactive | – | –
6 | CCOP(=S)(OCC)SCn1nnc2ccccc2c1=O | inactive | inactive | inactive | inactive | inactive | – | – | inactive | – | inactive | – | inactive | inactive | inactive | – | inactive | inactive | inactive | 3.24 µM (active) | –
7 | CCOP(=O)(OCC)O/C(=C/Cl)c1ccc(Cl)cc1Cl | inactive | inactive | inactive | inactive | inactive | – | – | inactive | inactive | – | – | inactive | inactive | inactive | – | inactive | inactive | inactive | 2.57 µM (active) | –
8 | O=[N+]([O-])c1cc(C(F)(F)F)c(Cl)c([N+](=O)[O-])c1Cl | 24.3 µM (active) | 9.69 µM (active) | inactive | inactive | inactive | – | – | 36.3 µM (active) | 16.2 µM (active) | – | inactive | inactive | inactive | inactive | – | inactive | inactive | inactive | inactive | –
9 | COc1ccc([N+](=O)[O-])cc1O | inactive | inactive | inactive | inactive | inactive | inactive | inactive | inactive | inactive | inactive | inactive | inactive | inactive | inactive | inactive | inactive | inactive | inactive | – | –
10 | NP(N)(=O)NC(=O)c1ccc(F)cc1 | inactive | inactive | inactive | inactive | inactive | – | inactive | inactive | inactive | inactive | – | inactive | inactive | – | inactive | inactive | inactive | inactive | inactive | inactive
11 | CC(C)OC(=O)C(O)(c1ccc(Cl)cc1)c1ccc(Cl)cc1 | 30.6 µM (active) | inactive | inactive | inactive | inactive | – | 40.8 µM (active) | – | – | – | inactive | inactive | 13.3 µM (active) | inactive | – | – | inactive | – | inactive | –
12 | CCC(C)Br (centres undefined) | inactive | inactive | inactive | inactive | inactive | inactive | inactive | inactive | inactive | inactive | inactive | inactive | – | inactive | inactive | inactive | inactive | inactive | – | inactive
13 | C#C[C@]1(O)C=C[C@H]2[C@@H]3CCC4=CC(=O)CC[C@@H]4[C@H]3CC[C@@]21CC | inactive | inactive | inactive | inactive | inactive | inactive | inactive | inactive | inactive | inactive | inactive | inactive | inactive | inactive | – | inactive | inactive | inactive | – | –
14 | CC(C1CC1)C(O)(Cn1cncn1)c1ccc(Cl)cc1 (centres undefined) | inactive | inactive | inactive | inactive | inactive | inactive | inactive | inactive | inactive | inactive | inactive | inactive | inactive | inactive | inactive | inactive | inactive | inactive | – | –

— PubChem BioAssay (Tox21)
